# Assay outcomes: PubChem, The Scripps Research Institute Molecular Screening Center
# MITF inh – human MITF inhibition, primary screen. O75030. AlphaScreen MITF homodimerization, bead proximity signal. inhibition, % at 2.6 µM. 0.91% of 650,000 active; in the data active means inhibition above about 50%;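 further: 0% = vehicle wells with protein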
# Target sequence (O75030 whole entry, looked up): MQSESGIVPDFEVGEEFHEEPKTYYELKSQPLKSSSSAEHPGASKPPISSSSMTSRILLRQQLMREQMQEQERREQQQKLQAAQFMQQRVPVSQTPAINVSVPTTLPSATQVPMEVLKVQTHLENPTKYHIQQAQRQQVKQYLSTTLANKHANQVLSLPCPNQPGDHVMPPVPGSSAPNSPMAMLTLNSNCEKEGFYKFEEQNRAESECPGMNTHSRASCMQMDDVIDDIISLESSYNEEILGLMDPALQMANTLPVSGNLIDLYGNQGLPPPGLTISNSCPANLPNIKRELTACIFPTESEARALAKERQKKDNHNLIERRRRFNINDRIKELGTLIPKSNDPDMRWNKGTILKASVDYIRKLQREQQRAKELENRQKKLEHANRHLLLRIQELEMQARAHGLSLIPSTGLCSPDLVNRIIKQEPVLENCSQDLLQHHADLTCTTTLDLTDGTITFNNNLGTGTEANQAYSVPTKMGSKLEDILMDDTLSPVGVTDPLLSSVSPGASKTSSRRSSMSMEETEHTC
# TEAD-YAP block – TEAD-YAP interaction inhibition; inhibition, % at 9.12 µM; HEK-TIYL cells, TEAD-Gal4/YAP UAS-luciferase luminescence; AID 1259422; 1.4% of 640,000 active; in the data active means inhibition above about 32%;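 further: 0% = median of test compound wells and 100% = reference inhibitor wells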
# FBW7 activator – activators of human E3 ligase FBW7; Q969H0; AlphaScreen FBW7–phospho-cyclin E peptide binding, activator screen; normalized activity (activation), % at 26.1 µM; 0.13% of 650,000 active; in the data active means normalized activity above about 1.9%;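 further: purified mutant Fbw7 with reduced substrate affinity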
# GPR151 activ – activators of human GPR151; activation, % at 11.2 µM; AID 1508602; 1% of 650,000 active; Q8TDV0; PathHunter beta-arrestin GPR151 cells, luminescence; in the data active means activation above about 4.9%;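 further: 0% = median of compound wells and 100% = cells with positive control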
# An asterisk follows results filed as active; ! = not active in a repeat. In the library only some 3.5% were active in any assay of this set; here they are far more common.
SMILES,MITF inh,TEAD-YAP block,FBW7 activator,GPR151 activ
CCOc1ccc(S(=O)(=O)Nc2cc3c4c(oc3c3ccccc23)CCCC4)cc1,-8.8,48.8*,-0.1,-0.7
COc1cccc(-c2cnn3ccc(Nc4cc(OC)c(OC)c(OC)c4)nc23)c1,9.9,-2.6,0.0,1.3
COC(=O)c1sc2nc(-c3ccccc3)nc(N)c2c1C,-0.7,-51.4,-0.1,-0.3
O=c1cc(CN2CCN(c3ccc(F)cc3)CC2)occ1OCc1cccc([N+](=O)[O-])c1,7.6,17.1,0.0,-1.3
CC(c1ccc([N+](=O)[O-])cc1)c1nc(-c2ccccn2)no1 (stereo not given),7.4,67.0*,0.6,-0.2
COc1ccc(N2C(=O)NC(=O)/C(=C\c3cc(OC)c(O)c(OC)c3)C2=O)cc1,2.5,7.2,2.1*,-0.4
CCOC(=O)/C(=C/c1ccc(Br)cc1)c1nnc(N)s1,14.5,39.9*,0.3,2.4
Cc1cnc(N2CCCC2CO)nc1NCc1ccccc1 (stereo not given),1.8,49.9*,0.2,-1.1
CCOc1ccc(NC(=O)CSc2nnc(Cc3cccn3C)n2-c2ccc(C)cc2)cc1,-5.8,18.5,-0.3,1.1
O=c1c2c(nc3nc(NCc4ccc(Br)cc4)[nH]n13)CCC2,-2.3,-0.4,0.0,1.3
Cc1cccc(NC(=O)c2cnc(N3CCN(c4ncccn4)CC3)c3ccccc23)n1,-4.5,53.1*,0.4,0.5
COc1ccc(C)cc1NC(=O)c1cnc(N2CCN(c3ncccn3)CC2)c2ccccc12,11.4,11.5,0.2,-0.7
Cc1cc(C(=O)N2CCc3ccccc32)n(-c2ccccc2)n1,2.8,35.0*,-0.3,0.6
Cc1cc(C2=NNC(=NCc3ccccc3)SC2)c(C)n1C,6.9,0.9,0.8,-0.8
COc1ccc(CCn2c(-c3ccc4ccccc4c3)csc2=Nc2cccc(C(F)(F)F)c2)cc1,11.3,11.8,0.0,0.5
CCCc1cc(C(=O)OC)c(NC(=O)/C=C/C(=O)O)s1,-0.8,36.7*,0.0,-0.5
COc1ccc(C2CC(C(F)(F)F)n3nc(C(=O)N4CCCCC4)cc3N2)cc1OC (stereo not given),-5.7,38.0*,0.0,0.2
CCOc1ccc(C2NC(=O)NC2=O)cc1 (stereo not given),-9.9,7.2,0.0,1.9
NC(=O)N1CCn2c3c(c4cc(C5CCCCC5)ccc42)CCCC31 (stereo not given),-2.4,3.8,0.0,2.4
COc1ccc(N2CCN(C(=O)CCl)CC2)cc1,7.8,49.1*,0.6,-1.3
Nc1ccc(Cl)c(NC(=O)c2ccc(Cl)cc2Cl)c1,0.1,87.4*,1.0,0.8
COc1ccc(/C=C(\NC(=O)c2ccco2)C(=O)NCCCCCC(=O)O)cc1,16.4,-1.1,0.2,0.1
Cc1ccc(C(=O)NNC(=O)c2cccnc2)cc1,5.4,1.6,0.1,0.2
CCOc1cccc(/C=N/NC(=O)c2ccccc2O)c1O,41.0,88.0*,-1.0,-7.6
O=C(COCC(=O)N/N=C/c1ccccc1Cl)N/N=C/c1ccccc1Cl,-0.5,3.5,-0.1,0.4
SMILES,MITF inh,TEAD-YAP block,FBW7 activator,GPR151 activ
Cn1c(=O)c2sccc2n2c(CCCC(=O)NCc3ccc(Cl)cc3)nnc12,-1.8,-11.9,-0.4,0.7
COc1ccc(OC)c(NC(=O)c2ccc(C)cc2)c1,-1.9,-9.2,-0.1,-0.4
COc1cc(C(=O)Nc2nc(-c3ccccn3)cs2)cc(OC)c1OC,30.9,73.3*,-0.2,-0.5
CN(C)S(=O)(=O)c1ccc(N2CCCC2=O)cc1,-1.1,-0.9,-0.1,0.0
COc1ccc(C(=O)OCC(=O)c2ccccc2Cl)cc1,-6.5,-12.1,0.6,3.7
CN1CCN(C(CNS(=O)(=O)c2cccc(F)c2)c2ccc3c(c2)CCN3C)CC1 (stereo not given),59.5*,7.1,0.0,1.1
Cc1ccc(/C=N/NC(=O)C2COc3ccccc3O2)c(O)c1 (stereo not given),-18.8,53.2*,-0.1,-0.9
COc1ccc(C(=O)c2ccc(OC)c(N)c2)cc1N,-9.5,36.1*,-0.1,0.1
CCCOc1ccc(-c2cn3ccccc3n2)cc1,0.5,79.0*,0.0,-8.0
O=C(CSc1nnc2ccc(-c3ccccc3)nn12)NCc1ccccc1,8.9,41.2*,0.1,0.0
CCc1ccc(Nc2c(-c3ccccc3)c(=O)c2=O)cc1,-0.5,55.6*,0.1,-1.1
COc1ccc(CCNc2cc(N3CCN(CCO)CC3)ccc2[N+](=O)[O-])cc1OC,9.8,63.6*,-0.2,2.1
Cc1sc2nc(C3CC3)n3c(=O)n(CC(=O)NC4CC4)nc3c2c1C,-0.1,7.8,-0.1,0.2
C/C(=N/Nc1nnc(Nc2ccccc2Cl)s1)c1ccccn1,30.4,21.4,-0.4,-2.9
Cc1ccc(S(=O)(=O)Nc2ccccc2C(=O)Nc2nc(-c3ccc(Cl)cc3)cs2)cc1,2.5,52.9*,0.1,1.0
